What all share (set-up): scale not given: direction of the effect not stated beside the values
Assay [1] has as its target Protein translocase subunit SecA (Escherichia coli (strain K12)) (UniProt P10408). Briefly: Assay to Identify E. coli SecA ATPase Inhibitors. The format is functional. Conditions: 30 µM.
The target of assay [2] is T1, Ubiquitin-activating enzyme e1, putative (Leishmania donovani (strain BPK282A1)) (UniProt E9BSI1).
T1 sequence (whole entry): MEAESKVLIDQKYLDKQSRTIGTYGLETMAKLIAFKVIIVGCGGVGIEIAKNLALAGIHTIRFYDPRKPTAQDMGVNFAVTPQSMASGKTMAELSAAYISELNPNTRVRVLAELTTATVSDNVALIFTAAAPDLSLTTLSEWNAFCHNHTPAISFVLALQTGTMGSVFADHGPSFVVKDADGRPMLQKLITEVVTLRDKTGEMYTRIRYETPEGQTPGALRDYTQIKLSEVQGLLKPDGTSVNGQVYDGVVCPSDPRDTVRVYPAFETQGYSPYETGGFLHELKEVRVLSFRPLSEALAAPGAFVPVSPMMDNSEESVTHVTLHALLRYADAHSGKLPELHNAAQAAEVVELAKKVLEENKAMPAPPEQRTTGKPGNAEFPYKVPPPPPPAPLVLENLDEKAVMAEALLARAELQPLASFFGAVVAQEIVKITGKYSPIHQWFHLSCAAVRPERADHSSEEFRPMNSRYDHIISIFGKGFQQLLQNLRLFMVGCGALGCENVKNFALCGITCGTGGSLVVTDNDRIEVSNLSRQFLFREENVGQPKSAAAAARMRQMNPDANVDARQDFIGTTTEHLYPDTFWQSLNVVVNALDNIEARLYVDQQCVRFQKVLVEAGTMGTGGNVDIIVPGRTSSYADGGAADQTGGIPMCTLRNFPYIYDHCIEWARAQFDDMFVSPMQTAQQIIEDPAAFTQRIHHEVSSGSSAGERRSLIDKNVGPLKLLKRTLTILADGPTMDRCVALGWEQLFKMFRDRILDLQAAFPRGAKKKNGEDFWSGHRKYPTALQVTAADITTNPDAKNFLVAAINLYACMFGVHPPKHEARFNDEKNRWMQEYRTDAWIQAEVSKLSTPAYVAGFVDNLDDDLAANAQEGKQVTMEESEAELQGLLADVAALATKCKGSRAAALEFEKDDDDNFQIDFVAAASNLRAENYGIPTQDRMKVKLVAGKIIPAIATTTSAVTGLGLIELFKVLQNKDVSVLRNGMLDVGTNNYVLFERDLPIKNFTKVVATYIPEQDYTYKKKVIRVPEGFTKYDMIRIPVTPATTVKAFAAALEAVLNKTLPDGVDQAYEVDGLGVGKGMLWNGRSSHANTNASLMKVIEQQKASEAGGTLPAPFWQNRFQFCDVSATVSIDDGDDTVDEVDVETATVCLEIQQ
As to the kind of experiment: Leishmania donovani Ubiquitin Activating Enzyme (LdE1). The format is functional. Conditions: 30 µM.

The target in assay [3] is AMP-activated protein kinase, AMPK (Homo sapiens) (UniProt P54646+O43741+P54619+Q9UGJ0+Q9Y478+Q13131+Q9UGI9). As to the kind of experiment: AMP-dependent Kinase enzyme assay. An in vitro enzyme assay that detects ADP turnover that is directly proportional to AMPK activity. This uses naive AMPK that is activated during the assay with MK-8722. Type of assay: functional. Conditions: 30 µM.

For assay [4], the target named is Sialic acid-binding Ig-like lectin 9 (Homo sapiens) (UniProt Q9Y336). As to the kind of experiment: Hs-Siglec9 ALPHAscreen SOP 20170721. The note with it: 10 µM.
Chain of Sialic acid-binding Ig-like lectin 9 (Homo sapiens) (Q9Y336 whole entry): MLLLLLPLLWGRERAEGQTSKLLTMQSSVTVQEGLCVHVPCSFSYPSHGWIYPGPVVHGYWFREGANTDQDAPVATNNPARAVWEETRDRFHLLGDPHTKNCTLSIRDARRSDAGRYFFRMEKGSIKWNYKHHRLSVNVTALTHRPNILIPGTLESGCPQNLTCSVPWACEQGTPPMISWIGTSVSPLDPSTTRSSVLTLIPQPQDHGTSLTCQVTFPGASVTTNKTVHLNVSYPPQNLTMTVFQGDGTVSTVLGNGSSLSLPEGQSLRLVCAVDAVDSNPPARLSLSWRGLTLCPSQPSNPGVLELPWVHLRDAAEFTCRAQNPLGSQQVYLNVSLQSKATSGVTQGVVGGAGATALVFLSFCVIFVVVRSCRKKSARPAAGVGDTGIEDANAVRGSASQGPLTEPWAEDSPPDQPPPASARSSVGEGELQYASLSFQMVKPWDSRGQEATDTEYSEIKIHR
A further assay relates to Trypanosoma cruzi. Briefly: Trypanosoma cruzi phosphomannomutase and mannose-1-phosphate guanylyltransferase assay. Type of assay: functional. Conditions: 10 µM.
Assay [5] addresses T2, Arginase-2, mitochondrial (Homo sapiens) (UniProt P78540).
T2 sequence (whole entry): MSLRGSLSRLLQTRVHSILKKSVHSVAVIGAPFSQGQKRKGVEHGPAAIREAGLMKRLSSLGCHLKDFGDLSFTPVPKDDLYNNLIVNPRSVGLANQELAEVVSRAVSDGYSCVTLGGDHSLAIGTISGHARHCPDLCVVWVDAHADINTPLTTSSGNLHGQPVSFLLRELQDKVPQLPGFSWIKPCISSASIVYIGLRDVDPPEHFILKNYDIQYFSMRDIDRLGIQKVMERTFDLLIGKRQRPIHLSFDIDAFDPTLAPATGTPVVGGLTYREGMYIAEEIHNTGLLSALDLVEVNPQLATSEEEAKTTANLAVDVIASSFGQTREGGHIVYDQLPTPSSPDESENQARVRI
Briefly: in vitro enzyme assay to detect the production of urea directly proportional to the activity of Arginase II. Also: in the data most compounds retested in dose-response had high values. The format is functional. The note with it: 33.3 µM.

Assay [6] has as its target T3, Proteasome subunit beta (Trypanosoma cruzi) (UniProt O96673).
T3 sequence (whole entry): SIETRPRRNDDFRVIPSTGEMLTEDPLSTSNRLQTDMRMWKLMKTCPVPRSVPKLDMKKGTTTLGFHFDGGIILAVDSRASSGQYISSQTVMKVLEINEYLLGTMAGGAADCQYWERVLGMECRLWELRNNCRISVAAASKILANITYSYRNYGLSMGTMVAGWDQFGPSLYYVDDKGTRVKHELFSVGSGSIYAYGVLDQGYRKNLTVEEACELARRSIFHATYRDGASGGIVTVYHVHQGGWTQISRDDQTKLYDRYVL
As to the kind of experiment: Trypanosoma cruzi proteasome chymotrypsin-like activity (TcProtChymo) assay. Also: in the data most compounds retested in dose-response had high values. Conditions: 9.37 µM. The format is functional.

The next assay is filed under the species Homo sapiens. Briefly: To identify inhibition of the IFN signalling (Jak-Stat) pathway via expression of an eGFP reporter gene under the control of an IFN-stimulated response element (ISRE) containing MxA promoter. The format is functional. The note with it: 30 µM.
Assay [7] concerns the target T4, Tyrosyl-tRNA synthetase, putative (Trypanosoma cruzi (strain CL Brener)) (UniProt Q4DSP6).
T4 sequence (whole entry): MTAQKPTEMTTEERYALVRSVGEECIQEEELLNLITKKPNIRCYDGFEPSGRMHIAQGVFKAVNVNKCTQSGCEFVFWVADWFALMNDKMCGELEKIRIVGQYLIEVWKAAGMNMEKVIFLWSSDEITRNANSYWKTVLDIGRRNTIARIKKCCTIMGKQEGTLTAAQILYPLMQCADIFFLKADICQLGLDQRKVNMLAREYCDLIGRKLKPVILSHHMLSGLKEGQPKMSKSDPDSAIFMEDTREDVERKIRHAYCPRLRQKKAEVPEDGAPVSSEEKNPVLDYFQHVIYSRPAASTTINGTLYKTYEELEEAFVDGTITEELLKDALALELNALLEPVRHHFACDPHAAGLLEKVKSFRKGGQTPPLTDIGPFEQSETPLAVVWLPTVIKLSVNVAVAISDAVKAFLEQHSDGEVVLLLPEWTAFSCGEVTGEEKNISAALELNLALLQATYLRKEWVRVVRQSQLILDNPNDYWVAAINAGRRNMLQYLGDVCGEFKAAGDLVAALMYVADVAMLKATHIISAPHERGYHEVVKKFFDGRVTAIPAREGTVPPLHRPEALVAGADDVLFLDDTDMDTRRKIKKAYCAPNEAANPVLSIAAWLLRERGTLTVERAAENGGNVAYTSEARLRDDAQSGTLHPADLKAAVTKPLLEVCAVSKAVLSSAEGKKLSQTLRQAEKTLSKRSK
As to the kind of experiment: Trypanosoma cruzi tyrosyl tRNA synthetase (TcYRS) _High Tyrosine SOP. Also: in the data most compounds retested in dose-response had high values. Type of assay: functional. Conditions: 30 µM.

Assay [8] deals with T4, Tyrosyl-tRNA synthetase, putative (Trypanosoma cruzi (strain CL Brener)). Briefly: Trypanosoma cruzi tyrosyl tRNA synthetase (TcYRS) SOP. The format is functional. The note with it: 30 µM.
Assay [9] addresses Chromo domain-containing protein 1 (Saccharomyces cerevisiae (strain ATCC 204508 / S288c) (Baker's yeast)) (UniProt P32657). As to the kind of experiment: ScCHD-1 Enzyme Inhibition Assay. Also: in the data most compounds retested in dose-response had high values. The note with it: 30 µM. Type of assay: functional.

The structures appear in SMILES notation. For some of these results: Entries with a potency or affinity are not part of this list.

Chain of Protein translocase subunit SecA (Escherichia coli (strain K12)) (P10408 whole entry): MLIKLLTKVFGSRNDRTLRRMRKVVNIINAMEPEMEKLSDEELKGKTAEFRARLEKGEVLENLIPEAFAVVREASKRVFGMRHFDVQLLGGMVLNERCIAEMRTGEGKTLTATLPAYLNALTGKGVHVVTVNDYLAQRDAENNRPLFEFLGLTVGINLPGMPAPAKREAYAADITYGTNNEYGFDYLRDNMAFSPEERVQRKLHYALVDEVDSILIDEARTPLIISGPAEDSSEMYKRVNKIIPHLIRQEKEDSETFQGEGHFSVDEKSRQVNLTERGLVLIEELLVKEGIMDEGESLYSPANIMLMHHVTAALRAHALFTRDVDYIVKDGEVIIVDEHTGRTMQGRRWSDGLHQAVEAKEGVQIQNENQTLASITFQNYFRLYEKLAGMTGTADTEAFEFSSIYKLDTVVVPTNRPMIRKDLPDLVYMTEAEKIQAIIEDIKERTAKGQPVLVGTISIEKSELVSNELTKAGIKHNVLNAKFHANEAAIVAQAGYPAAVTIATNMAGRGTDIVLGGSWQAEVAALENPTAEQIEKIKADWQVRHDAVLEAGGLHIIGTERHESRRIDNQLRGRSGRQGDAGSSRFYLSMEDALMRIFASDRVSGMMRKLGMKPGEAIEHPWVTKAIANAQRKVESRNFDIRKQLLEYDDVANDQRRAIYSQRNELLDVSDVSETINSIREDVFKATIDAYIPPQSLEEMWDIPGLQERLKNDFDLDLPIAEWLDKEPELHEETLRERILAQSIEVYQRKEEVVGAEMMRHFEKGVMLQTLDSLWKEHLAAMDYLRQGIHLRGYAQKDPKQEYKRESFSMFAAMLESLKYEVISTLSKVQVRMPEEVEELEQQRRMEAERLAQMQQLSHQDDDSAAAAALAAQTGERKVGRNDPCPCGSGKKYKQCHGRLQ
Chain of Chromo domain-containing protein 1 (Saccharomyces cerevisiae (strain ATCC 204508 / S288c) (Baker's yeast)) (P32657 whole entry, the tested form may be a part): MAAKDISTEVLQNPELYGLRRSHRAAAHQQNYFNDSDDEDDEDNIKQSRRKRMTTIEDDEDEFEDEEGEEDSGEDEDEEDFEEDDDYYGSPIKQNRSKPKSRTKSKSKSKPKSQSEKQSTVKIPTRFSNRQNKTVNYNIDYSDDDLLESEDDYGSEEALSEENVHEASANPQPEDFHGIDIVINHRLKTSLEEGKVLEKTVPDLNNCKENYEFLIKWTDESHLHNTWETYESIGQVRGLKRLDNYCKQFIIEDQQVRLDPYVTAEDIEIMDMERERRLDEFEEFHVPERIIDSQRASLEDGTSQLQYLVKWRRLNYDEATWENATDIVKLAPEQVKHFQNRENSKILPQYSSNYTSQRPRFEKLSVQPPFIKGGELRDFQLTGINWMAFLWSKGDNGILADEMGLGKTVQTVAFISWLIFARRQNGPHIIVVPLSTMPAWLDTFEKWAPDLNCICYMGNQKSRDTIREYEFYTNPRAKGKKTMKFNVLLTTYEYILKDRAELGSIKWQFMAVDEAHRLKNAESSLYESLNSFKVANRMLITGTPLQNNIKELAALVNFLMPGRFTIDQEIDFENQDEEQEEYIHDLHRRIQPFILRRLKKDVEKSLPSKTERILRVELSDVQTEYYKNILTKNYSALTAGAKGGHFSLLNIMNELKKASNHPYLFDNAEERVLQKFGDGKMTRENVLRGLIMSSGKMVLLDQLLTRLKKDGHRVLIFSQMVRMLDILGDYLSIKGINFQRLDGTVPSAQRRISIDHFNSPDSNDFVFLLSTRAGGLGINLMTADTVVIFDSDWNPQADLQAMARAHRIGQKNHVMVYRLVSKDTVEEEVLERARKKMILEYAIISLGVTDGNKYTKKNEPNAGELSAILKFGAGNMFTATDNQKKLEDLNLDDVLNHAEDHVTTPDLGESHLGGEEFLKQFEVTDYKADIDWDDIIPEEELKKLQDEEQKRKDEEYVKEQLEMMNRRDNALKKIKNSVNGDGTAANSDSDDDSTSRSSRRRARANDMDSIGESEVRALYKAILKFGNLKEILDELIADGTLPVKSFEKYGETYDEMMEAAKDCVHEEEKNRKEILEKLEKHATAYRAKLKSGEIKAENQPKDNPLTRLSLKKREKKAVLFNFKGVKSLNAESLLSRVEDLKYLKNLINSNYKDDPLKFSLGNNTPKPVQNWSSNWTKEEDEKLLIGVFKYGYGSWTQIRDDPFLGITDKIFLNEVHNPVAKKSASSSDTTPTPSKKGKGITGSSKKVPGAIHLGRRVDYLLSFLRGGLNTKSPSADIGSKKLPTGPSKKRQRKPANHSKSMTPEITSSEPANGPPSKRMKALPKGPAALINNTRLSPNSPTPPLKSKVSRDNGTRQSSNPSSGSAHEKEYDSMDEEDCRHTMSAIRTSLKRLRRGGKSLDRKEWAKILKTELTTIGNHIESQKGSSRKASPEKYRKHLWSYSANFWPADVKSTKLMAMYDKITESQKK

For `Cc1cnc(N2CCC3(CCCN(c4ccc(C)nn4)C3)C2)nc1` (stereo unspecified), the Percent Effect in assay [1] was 1.3%; in assay [2], 11%; in assay [3], 1.6%; in assay [4], 7.43%; in the assay on Trypanosoma cruzi it was -6.35%; in assay [5], -21.6%. Also, the Percent Effect in [6] is 13.1%; in the assay listed under Homo sapiens, 33.6%; in assay [7] it was 6.25%; in assay [8], 13.6%; in assay [9] it was -5.51%.
`COc1ccccc1S(=O)(=O)N1CCC(Oc2cccnn2)CC1`: the Percent Effect was -5.78% in [1]; -5.48% in assay [2]; -9.71% in [3]; -3.66% in assay [4]; -4.11% in the assay with Trypanosoma cruzi; -0.909% in [5]. In addition, the Percent Effect in [6] was 3.9%; in the assay filed under Homo sapiens, 16.2%; in assay [7], -1.07%; in [8], -2.5%; in assay [9], -1.62%.
For `CCOc1ccc(N2CCCN=C2NC(=O)c2ccccc2C)cc1`, the Percent Effect in assay [1] was -3.08%; in assay [2], 7.79%; in assay [3], -2.01%; in assay [4], 4.38%; in the assay on Trypanosoma cruzi it was -0.0983%; in assay [5], -5.52%. Further, the Percent Effect was 9.98% in [6]; -13.7% in the assay listed under Homo sapiens; 6.45% in assay [7]; 16.1% in assay [8]; 106% in assay [9].
As for `CN(Cc1nnc(C2CC2)n1C)C1CCN(Cc2ccccc2F)C1` (stereo unspecified), the Percent Effect was -3.03% in assay [1]; -5.48% in assay [2]; -2.94% in assay [3]; 2.42% in [4]; 2.18% with Trypanosoma cruzi; -3.19% in assay [5]. The Percent Effect is 10.4% in [6]; -27.4% in the assay filed under Homo sapiens; 0% in assay [7]; 8.64% in [8]; -4.72% in [9].
Consider `Cc1cnn(CC2CN(Cc3nc(N)c4ccccc4n3)CCO2)c1` (stereo unspecified), for which the Percent Effect in assay [1] is -2.67%; in assay [2], 13%; in assay [3] it was -1.66%; in assay [4], -10%; in the assay on Trypanosoma cruzi it was -5.78%; in [5] it was -1.47%. Also, the Percent Effect in assay [6] is 19.3%; in the assay filed under Homo sapiens it was 10.5%; in assay [7] it was 4.76%; in assay [8] it was 11.8%; in assay [9], -20.4%.
Consider `COc1cc(CNC2CCc3nc(C(C)C)nn3C2)cc2c1OCO2` (stereo unspecified), for which the Percent Effect is -3.28% in assay [1]; 2.63% in [2]; -0.342% in [3]; 1.45% in [4]; -0.28% in the assay with Trypanosoma cruzi; 3.24% in assay [5]. Moreover, the Percent Effect in [6] is -0.592%; in the assay filed under Homo sapiens it was -4.24%; in assay [7], 1.48%; in [8], -6.17%; in [9] it was -3.88%.
With `COCCO[C@H]1CCN(Cc2cccs2)[C@H]1Cc1cccnc1`, the Percent Effect was -3.38% in assay [1]; 0% in assay [2]; -12.3% in [3]; 20.5% in assay [4]; 6.35% with Trypanosoma cruzi; -1.24% in [5]. Moreover, the Percent Effect in assay [6] is 11.6%; in the assay listed under Homo sapiens, 0.814%; in assay [7], 3.23%; in assay [8] it was 6.17%; in assay [9] it was -1.24%.
Turning to `Cc1cc(CN(C)C(=O)c2cccc(N3CCCC3=O)c2)no1`, the Percent Effect is -1.16% in [1]; 20.2% in assay [2]; -7.29% in assay [3]; -9% in [4]; -4.25% in the assay on Trypanosoma cruzi; -0.76% in [5]. In addition, the Percent Effect was 12.2% in assay [6]; 13.3% in the assay listed under Homo sapiens; 3.45% in assay [7]; 16.5% in [8]; -4.16% in [9].
In the case of `O=C(CCc1ccsc1)NCC1CCN(c2ccccc2)C1` (stereo unspecified), the Percent Effect in assay [1] is 0.538%; in assay [2], -6.94%; in [3] it was -4.41%; in assay [4], -4.12%; in the assay on Trypanosoma cruzi it was -6.51%; in assay [5], 5.3%. For the same compound, the Percent Effect in assay [6] was 18.4%; in the assay listed under Homo sapiens, 9.93%; in assay [7] it was 6.32%; in [8], 7.69%; in [9], -1.39%.
Regarding `CS(=O)(=O)NCCC(=O)NC1CCc2nccn2C1` (stereo unspecified), the Percent Effect is 2.27% in assay [1]; 2.67% in assay [2]; -6.45% in assay [3]; 1.64% in [4]; -7.5% in the assay on Trypanosoma cruzi; 2.08% in [5]. The Percent Effect in assay [6] is 19.7%; in the assay filed under Homo sapiens, 11.5%; in assay [7], 4.92%; in [8] it was 11.1%; in assay [9], -5.26%.
With `CC(=O)N1CCC(CN2CCN(Cc3nccn3C)C(C)C2)CC1` (stereo unspecified), the Percent Effect in [1] was -0.614%; in assay [2] it was 18.9%; in assay [3], -4.02%; in [4], -8.56%; in the assay on Trypanosoma cruzi, -2.14%; in assay [5], 4.25%. For the same compound, the Percent Effect in [6] is 14.5%; in the assay filed under Homo sapiens it was 17.6%; in assay [7] it was 9.9%; in assay [8] it was 15.8%; in assay [9], -2.18%.

Values taken from ChEMBL document CHEMBL3988442, “University of Dundee, Small-Polar-MMV Screening Library” (2021).
